High-throughput results as filed in PubChem BioAssay.
Cycloheximide cs: counter-screen for Shiga toxin inhibitors: cycloheximide protein synthesis inhibition; cell reporter, cycloheximide protein synthesis inhibition counterscreen; 12% of 300,000 active; max response, %; in the data active means max response mostly above about 13%, no sharp cut-off; inactive means mostly below about 14%; further: read at 38.3 µM for the half of the compounds with a filed dose
Pf growth 96h: P. falciparum growth inhibition at 96 hours; P. falciparum luciferase reporter growth, 96 h; Potency, µM (titrated, usually from 28.7 µM), usual class: inhibitors; 6.9% of 320,000 active; AID 504834; active means well fitted inhibition curve with a large enough effect; inconclusive means small, poorly fitted or top-dose-only effect, or another doubt; inactive means no such curve, though single readings can be large or run the other way
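Parasite growth measured via integrated firefly luciferase reporter in P. falciparum. Infected erythrocytes at 2% hematocrit, 0.05% parasitemia final were treated 96 hours at 37 C under 5% CO2, and luminescence was read.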
Shiga toxin inh: inhibitors of Shiga toxin in Vero cells | Vero cells, Shiga toxin protein synthesis inhibition reporter | 9.2% of 290,000 active | inhibition, % at 38.7 µM; in the data active means inhibition mostly above about 28%, no sharp cut-off; inactive means mostly below about 43%
SARS PLpro yeast: SARS-CoV PLP inhibition in yeast; 0.19% of 330,000 active; S. cerevisiae expressing SARS-CoV PLpro, growth rescue; AID 485353; Potency, µM (highest dose often 32.9 µM), usual class: activators; further: nearly all actives have a fitted effect of over 55% in size
NS1 function inh: blocks influenza NS1 protein function | 0.4% of 270,000 active | Potency, µM (top dose mostly 46.1 µM); further: actives are rising curves; nearly all actives have a fitted effect of over 50% in size
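OD600 was taken as the measure of yeast growth restored by compound in an NS1-expressing S. cerevisiae strain. Cells had been washed out of glucose medium and diluted 1:100 into galactose -URA medium, pH 6.0.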
Pf growth 48h: P. falciparum growth inhibition at 48 hours (one generation); 5.9% of 310,000 active; AID 504832; Potency, µM (doses to about 28.7 µM), hits mostly inhibitors; P. falciparum luciferase growth in erythrocytes, 48 h; active means well fitted inhibition curve with a large enough effect; inconclusive means small, poorly fitted or top-dose-only effect, or another doubt; inactive means no such curve, though single readings can be large or run the other way
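Growth was read as firefly luciferase luminescence after a 48 h, 37 C, 5% CO2 exposure of compounds to reporter-bearing P. falciparum cultures (0.1% parasitemia, 2% hematocrit final) in Albumax-supplemented RPMI 1640.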
Of the large screens only hits and unclear results are named; the others gave an inactive call. Hits are enriched below; roughly 21% of the tested compounds scored in any of these assays. Unless noted, the call rests on the fitted dose curve.

O=C(NC(=S)NCc1ccco1)c1cccc(Cl)c1	Pf growth 48h inconclusive
Cc1ccc(S(=O)(=O)N(C)Cc2ccc(C(=O)N/N=C/c3ccc(OC(F)F)cc3)cc2)cc1	none
CC(NC(=O)CNC(=O)C1O[C@@H]2OC(C)(C)O[C@@H]2[C@H]2OC(C)(C)O[C@@H]12)C(=O)O (stereo partly specified)	none (no result: NS1 function inh)
O=C(Nc1ccccc1-c1nnn(CC(=O)N2CCCc3ccccc32)n1)c1ccc(Cl)cc1	Pf growth 96h 12µM, Pf growth 48h inconclusive
CC1CCCN(S(=O)(=O)c2ccc(NC(=O)Cc3ccc(S(=O)(=O)N4CCOCC4)s3)cc2)C1 (stereo unspecified)	Pf growth 96h 7.38µM, Pf growth 48h inconclusive (no result: Cycloheximide cs, Shiga toxin inh, SARS PLpro yeast, NS1 function inh)
Cn1nc(C(=O)Nc2nc3ccccc3[nH]2)c2ccccc2c1=O	Cycloheximide cs 29
CC1=NN(C(=O)CSCc2ccccc2)C(O)(c2ccccc2)C1 (stereo unspecified)	Pf growth 48h inconclusive
Cc1ccc(C(=O)C[n+]2ccc(-c3nnc4n3CCC4)cc2)cc1	none
Cn1c(=O)c2c(nc(NCC3CCCC(CN)C3)n2Cc2ccc(Cl)cc2Cl)n(C)c1=O (stereo unspecified)	Pf growth 96h 2.9µM, Pf growth 48h 2.9µM
COc1ccc(S(=O)(=O)Nc2cccc(NC(C)=O)c2)cc1	NS1 function inh inconclusive
O=C(O)[C@@H]1CCCN1Cc1c[nH]c2ccccc12	none (no result: Cycloheximide cs, Pf growth 96h, Shiga toxin inh, SARS PLpro yeast, Pf growth 48h)
O=C(O)Cn1cnc2c(oc3ccccc32)c1=O	none
CC(NC(=O)CN(C)CC(=O)Nc1ccc(Cl)cc1)c1ccc(F)cc1 (stereo unspecified)	none (no result: Cycloheximide cs, Pf growth 96h, Shiga toxin inh, NS1 function inh, Pf growth 48h)
Cc1ccc(C2(c3ccccc3)NC(=O)N(CC(=O)NC3CCCCC3)C2=O)cc1C (stereo unspecified)	Pf growth 96h inconclusive, Pf growth 48h inconclusive (no result: Cycloheximide cs, Shiga toxin inh, NS1 function inh)
CC(=NCCc1c(C)[nH]c2ccc(C)cc12)C1=C(O)CC(c2ccccc2)CC1=O (stereo unspecified)	none
COc1ccc(C)cc1S(=O)(=O)NCC(c1ccc2c(c1)OCO2)N1CCN(C)CC1 (stereo unspecified)	none (no result: Cycloheximide cs, Shiga toxin inh, NS1 function inh)
O=C(c1cccs1)N1CCC(c2ccccc2)C1 (stereo unspecified)	Cycloheximide cs 41, Shiga toxin inh 97
O=C(COc1cc(Cl)c(Cl)cc1Cl)Nn1cnnc1	none
Cc1cc(C)n(CC(O)Cn2c3ccccc3c3ccccc32)n1 (stereo unspecified)	Pf growth 48h 10.4µM (no result: Pf growth 96h)
Cc1cc(-c2ccccc2)n(-c2ccc(C(N)=O)cc2)n1	Pf growth 96h inconclusive
CCCCCc1nnc(NC(=O)C2COc3ccccc3O2)s1 (stereo unspecified)	Cycloheximide cs 30, Shiga toxin inh 39 (no result: NS1 function inh)
COC(=O)N/N=C/c1ccc(-c2ccc(Cl)cc2Cl)o1	Cycloheximide cs 11
CCOC(=O)C(C)NC(=O)c1cn(-c2ccc(OC)cc2)c(=O)c2ccccc12 (stereo unspecified)	none
CC1=Nc2ccccc2N=C(NC(=O)CSC(=S)N2CCCCC2)C1c1ccccc1 (stereo unspecified)	Pf growth 96h inconclusive, Pf growth 48h 13µM
C[C@H]1[C@H](OC(=O)CCC(=O)NCc2ccc(C(=O)O)cc2)O[C@@H]2O[C@@]3(C)CC[C@H]4[C@H](C)CC[C@@H]1C24OO3	Pf growth 96h 0.0033µM, Pf growth 48h 0.019µM
Cc1nc(NC(=O)C2CCCCC2C(=O)O)sc1C (stereo unspecified)	Pf growth 96h inconclusive
Cc1ccc(S(=O)(=O)Nc2ccc3c(c2)C(=O)N([C@H](C)CO)C[C@H](C)[C@@H](CN(C)Cc2ccc(-c4ccccc4)cc2)O3)cc1	none (no result: Cycloheximide cs, Pf growth 96h, Shiga toxin inh, NS1 function inh, Pf growth 48h)
Cc1[nH]c(-c2ccco2)nc1C(=O)O	Pf growth 96h 6.57µM
N#C/C(=C/c1ccc(O)c(O)c1)c1nc2ccccc2[nH]1	Cycloheximide cs 26.2, Shiga toxin inh 76.6
COc1ccc2c(C)cc3nncn3c2c1	none (no result: NS1 function inh)
COc1cccc(C=Nc2ccccc2C#N)c1O	none
O=C(O)c1ccccc1C(=O)OCc1ccccc1	none (no result: SARS PLpro yeast)
Cc1cccc(/C=c2\s/c(=C\C(=O)C(C)(C)C)[nH]c2=O)c1	Cycloheximide cs 23.0, Pf growth 96h 2.08µM, Pf growth 48h inconclusive
O=C(CCCN1C(=O)/C(=C/c2ccccc2Cl)SC1=S)N1CCOCC1	Pf growth 96h inconclusive, Pf growth 48h inconclusive
O=C(Nc1ccc(CN2CCOCC2)cc1)c1cccc(F)c1	Cycloheximide cs 51.9, Shiga toxin inh 81.5
CC1CCN(c2ccc3nnc(CCC(=O)N4CCN(c5ccccc5F)CC4)n3n2)CC1	Pf growth 96h inconclusive
CC(C)N1CCN(Cc2cccc(-n3cccn3)c2)CC1CCO (stereo unspecified)	none
C/C(=N/O)c1ccc2cc(Br)c3ccccc3c2c1	none (no result: Cycloheximide cs, Pf growth 96h, Shiga toxin inh, SARS PLpro yeast, Pf growth 48h)
Clc1ccc(-c2nc3nc4ccccc4nc3n2Cc2ccco2)cc1	Cycloheximide cs 52, Pf growth 96h inconclusive, Shiga toxin inh 82
COc1cc(SC)ccc1C(=O)NC1CCCCC1	Cycloheximide cs 36
CC1CCCC(C)N1C(=O)C1CC(c2ccc(F)cc2)=NO1 (stereo unspecified)	Cycloheximide cs 20.4, Shiga toxin inh 47.9 (no result: Pf growth 96h)
CCOc1cc(CNCCSc2nnnn2C)cc(Br)c1OCc1ccccc1F	Pf growth 96h 8.28µM, Pf growth 48h inconclusive
c1ccc2oc(-c3ccc4nc[nH]c4c3)nc2c1	Cycloheximide cs 39, Shiga toxin inh 75
O=C(Nn1cnc2ccccc2c1=O)C1CCCCC1	Pf growth 96h inconclusive
Cc1cc(NC(=O)CC2CCCC2)ccc1Br	Cycloheximide cs 26, Shiga toxin inh 62
O=C(Nc1ccccc1N1CCOCC1)c1ccc(F)c(S(=O)(=O)N2CCOCC2)c1	Pf growth 96h 2.08µM, Pf growth 48h inconclusive (no result: Cycloheximide cs, Shiga toxin inh, NS1 function inh)
CC(C)(O[C@@H]1O[C@H](CO)[C@@H](O)[C@H](O)[C@H]1O)[C@H]1Cc2cc3ccc(=O)oc3cc2O1	none
Cc1cccc(C(=O)Nc2cccc(C(=O)N/N=C/c3ccncc3)c2)c1	Pf growth 96h inconclusive
COCCn1c(SCC(=O)N2CCC(C)CC2)nc2c([nH]c3ccccc32)c1=O	Pf growth 96h inconclusive, Pf growth 48h inconclusive
CCN(Cc1ccccc1)S(=O)(=O)c1ccc(C(=O)N(CCCN(C)C)c2nc3cc4c(cc3s2)OCCO4)cc1	Pf growth 96h inconclusive, Pf growth 48h inconclusive (no result: Cycloheximide cs, Shiga toxin inh, NS1 function inh)
Cc1ccc(C(C)C)cc1S(=O)(=O)NC1CC(C)(C)NC(C)(C)C1	none
COC(=O)c1ccc(NC(=S)NCC2CC2)cc1	Cycloheximide cs 63, Shiga toxin inh 97
Cc1ccc(C)c(OCc2cc(C(=O)N3CCOCC3)no2)c1	Cycloheximide cs 49, Pf growth 96h inconclusive, Shiga toxin inh 58
CC(=O)Nc1ccc(S(=O)(=O)N2CC3(C)CC2CC(C)(C)C3)cc1 (stereo unspecified)	none (no result: NS1 function inh)
COc1ccc(NC(=O)N(Cc2cc3cc(OC)c(OC)cc3[nH]c2=O)CC2CCCO2)cc1 (stereo unspecified)	Cycloheximide cs 12, Pf growth 48h inconclusive
CCOc1ccc(NC(=S)N=Nc2c(O)[nH]c3ccccc23)cc1	Cycloheximide cs 13, Pf growth 96h 1.7µM, Pf growth 48h inconclusive (no result: NS1 function inh)
C=C1SC(Nc2c(C)cc(C)cc2C)=NC12CCCCC2	Pf growth 96h inconclusive, Pf growth 48h 1.7µM
CC1CC(N(C(=O)c2ccc(Cl)cc2)c2ccccc2)c2ccccc2N1C(=O)c1ccco1 (stereo unspecified)	Pf growth 96h 9.3µM (no result: Pf growth 48h)
CCN(CC)S(=O)(=O)c1ccc(-c2csc(C)n2)cc1	Pf growth 96h inconclusive
CC1CC(C)CN(C(=O)c2nn(C)c3c2CSc2ccccc2-3)C1 (stereo unspecified)	Pf growth 96h 5.9µM, Pf growth 48h inconclusive
CCn1cc(C(=O)OCC(=O)c2cc(C)n(-c3ccc(OC(F)F)cc3)c2C)c(=O)c2ccc(C)nc21	Pf growth 96h inconclusive
